From PubChem BioAssay (NCI)
The panel holds about 83,000 compounds, 20% with a hit somewhere; the sample as a whole holds those more often.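 Single-dose data. Exposure time 48 hours. Values below 10 considered active.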 A number with no mark means an inactive call. The source made the active and inactive calls.

What was measured:
Assay in all cases: NCI-60 one-dose screen, 48 h (100 = growth as untreated, 0 = no growth, -100 = all killed)
Details in all cases: 10 µM unless noted
SR leukemia = test system: SR leukemia
RPMI-8226 leukemia = test system: RPMI-8226 leukemia
OVCAR-8 ovarian = test system: OVCAR-8 ovarian
OVCAR-5 ovarian = test system: OVCAR-5 ovarian
OVCAR-4 ovarian = test system: OVCAR-4 ovarian
SK-OV-3 ovarian = test system: SK-OV-3 ovarian
IGROV1 ovarian = test system: IGROV1 ovarian
OVCAR-3 ovarian = test system: OVCAR-3 ovarian
HS 578T breast = test system: HS 578T breast
NCI/ADR-RES ovarian = test system: NCI/ADR-RES ovarian

Row | Structure (SMILES) | growth (SR leukemia) | growth (RPMI-8226 leukemia) | growth (OVCAR-8 ovarian) | growth (OVCAR-5 ovarian) | growth (OVCAR-4 ovarian) | growth (SK-OV-3 ovarian) | growth (IGROV1 ovarian) | growth (OVCAR-3 ovarian) | growth (HS 578T breast) | growth (NCI/ADR-RES ovarian)
1 | Nc1ncnc2c1N=C(c1ccc3c(c1)OCO3)CC(c1cccc(Nc3ccnc4cc(C(F)(F)F)ccc34)c1)N2 (stereo not given) | 23.3% | 5.05% (active) | 67.7% | 108% | 89.2% | 80.2% | 84.2% | 95.1% | 85.8% | 88.3%
2 | O=c1ccc(=O)n(-c2nc(-c3ccc([N+](=O)[O-])cc3)cs2)[nH]1 | 94.5% | 95.3% | 102% | 102% | 101% | 107% | 99.3% | 102% | 98.8% | 104%
3 | CN(C)c1ccc(/C=C(\C#N)c2cc3ccccc3[nH]2)cc1 | 20% | 6.48% (active) | 26% | 44.9% | 55.7% | 26.5% | 50% | 8.37% (active) | 1.2% (active) | 10.8%
4 | CCCn1nc(C(=O)N(C)Cc2ccccc2)c2c1CCC(N1CCc3ccccc31)C2 (stereo not given) | 104% | 90.8% | 93.4% | 92.2% | 102% | 112% | 85.1% | 102% | 96.4% | 94.4%
5 | O=C(CCSc1nnc2n(Cc3ccccc3)c(=O)c3c4c(sc3n12)CCCC4)N1CCN(c2ccccc2)CC1 | 121% | 112% | 110% | 91.7% | 115% | 108% | 103% | 95.9% | 108% | 96.1%
6 | O=P(O)(O)OCC1OC(n2cnc3c(NCc4ccco4)ncnc32)C(O)C1O (stereo not given) | 27.1% | -23.6% (active) | 9.63% (active) | 45.3% | 15.7% | 1.95% (active) | -36.4% (active) | -72% (active) | 32.5% | 19.5%
7 | O=C(/C=C/c1ccc(Cl)cc1)c1cccc(OCCCOc2cccc(C(=O)/C=C/c3ccc(Cl)cc3)c2)c1 | 32.8% | -8.57% (active) | 99.3% | 113% | 91.7% | 100% | 108% | 95.4% | 106% | 105%
8 | COC(=O)c1c2c(c(C)[n+]([O-])c1C)C(=O)C(NCc1cccc(Cl)c1)=CC2=O | 9.98% (active) | 26.9% | -5.76% (active) | 40.6% | -76% (active) | 81.3% | 2.76% (active) | -23.9% (active) | 79.1% | 0.849% (active)
9 | CC1=C(CCC(C)NCc2ccc(OCCCN3CCCCC3)cc2)C(C)(C)CCC1 (stereo not given) | -43.4% (active) | -39.6% (active) | -45.4% (active) | -49.8% (active) | -4.46% (active) | -74.1% (active) | -36.6% (active) | -70.4% (active) | -52.9% (active) | -40.5% (active)
10 | COc1cccc(/C=N/NC(=O)c2ccccc2N2CCCC2)c1O | 77.4% | -1.83% (active) | 54.9% | 57.9% | 18% | 63.6% | -24.3% (active) | -4.45% (active) | 87.3% | 13.6%
11 | CCN1C(=O)N(CC)C2C1NN=c1s/c(=C\c3cnc(C)n3C)c(=O)n12 (stereo not given) | 25.3% | 20.1% | 14.8% | 35.2% | 52% | 27.9% | 35.1% | -17.6% (active) | -1.81% (active) | 75.4%
12 | COc1ccc(C(=O)/C=C/c2ccc(N3CCCCC3)cc2)cc1OC | 73.3% | 72.9% | 92.8% | 99.8% | 65.3% | 107% | 95.4% | 104% | 103% | 92.8%
13 | O=C(O)/C=C/C(=O)Nc1cccc(Cn2nnc3cc(Cl)c(Cl)cc32)c1 | 93.8% | 104% | 99.6% | 100% | 108% | 90.1% | 94.1% | 101% | 88% | 106%
14 | CC1CCN(C(=S)SCC(=O)NC(=O)c2ccccc2)CC1 | 80.6% | 102% | 112% | 101% | 96.6% | 104% | 107% | 111% | 102% | 105%
15 | Clc1c(Cl)[n+](Cc2ccc3ccccc3c2)cn1Cc1ccc2ccccc2c1 | -55.6% (active) | -43% (active) | -10.7% (active) | 54.9% | -3.18% (active) | 19% | -20.3% (active) | -21.8% (active) | 53.1% | 97.8%
16 | Cc1cccc2c1C[C@@]1(C2=O)C(c2ccc(C(C)(C)C)cc2)=NOS1=O (stereo not given in full) | 71% | 69.4% | 89.2% | 112% | 86.3% | 98.4% | 64.5% | 92.1% | 87.2% | 86%
17 | COc1ccc(/C=C2\COc3ccc(O)cc3C2=O)cc1 | 15.8% | -0.495% (active) | 95.3% | 102% | 104% | 128% | 99.6% | 114% | 104% | 98.5%
18 | Cc1ccc(C(=O)c2ccc(CC(=O)NN3C(=O)c4ccccc4C3=O)n2C)cc1 | 110% | 100% | 98.9% | 93.7% | 101% | 109% | 98.6% | 107% | 104% | 99.1%
19 | Cc1cccc[n+]1C1c2ccccc2-c2ccccc21 | 102% | 70.7% | 96.6% | 99% | 97.8% | 73.3% | 92.2% | 98.5% | 101% | 111%
20 | COc1cc(C(=O)n2nc(N3CCOCC3)c3cc(-n4cccc4)ccc32)cc(OC)c1OC | 6.85% (active) | 42.6% | 64% | 98.3% | 68.5% | 72.5% | 68% | 87.3% | 68.5% | 68.5%
21 | Cc1cc2c(cc1C)N(C(=O)CCl)CC(=O)N2 | -8.95% (active) | 37.5% | 61.6% | 96.8% | 60.6% | 68.9% | 43.1% | 6.17% (active) | 72.9% | 62.4%
22 | N=C(N)c1ccc(-c2ccc(-c3cc(Cl)cc(Cl)c3)s2)nc1 | 8.46% (active) | 8.67% (active) | -17.5% (active) | 93.9% | 59.1% | 84.1% | 46.7% | 19.8% | 94% | 91.4%
23 | C/C(=N\O)[C@@H]1CC[C@]2(CO)CC[C@]3(C)[C@H](CC[C@@H]4[C@@]5(C)CCCNC(C)(C)[C@@H]5CC[C@]43C)[C@@H]12 | 12.5% | 53.4% | 91.2% | 88.5% | 77.2% | 105% | 65.2% | 80.3% | 84.3% | 96.6%
24 | COc1ccc(C2=CN3CC=CC3CC2=O)cc1 (stereo not given) | 94.4% | 104% | 103% | 110% | 98.9% | 102% | 104% | 102% | 104% | 103%
25 | CCN(CC)Cc1cc(Nc2ccnc3cc(Cl)ccc23)ccc1O | 82.7% | 93.3% | 100% | 97.7% | 94.4% | 116% | 88.4% | 88.5% | 91.6% | 93.9%
26 | CC1CCN(C(=O)CCCl)c2ccccc21 (stereo not given) | 113% | 114% | 96.6% | 129% | 103% | 112% | 96.9% | 115% | 87.5% | 98%
27 | CN1CCN(CCOc2ccc(-c3cnc4c(-c5cccc(F)c5F)cnn4c3)cc2)CC1 | -1.72% (active) | -30.5% (active) | 4.29% (active) | 116% | -49.8% (active) | 108% | 81.7% | -52.6% (active) | 103% | 8.9% (active)
